3CLpro inhibitor = SARS-CoV 3CLpro protease inhibitors, primary screen, biochemical, quenched FRET. Replicase polyprotein 1ab (Severe acute respiratory syndrome coronavirus), P0C6X7. recombinant SARS-CoV 3CLpro, quenched FRET peptide cleavage. inhibition, % at 6 µM. actives 0.14% (n = 290,000); in the data active = inhibition above about 12%
MazEF act = activators of E. coli MazEF toxin-antitoxin RNase, primary screen, biochemical, fluorescence, uHTS; Endoribonuclease toxin MazF (Escherichia coli (strain K12)), P0AE70; FAM/BHQ RNA-DNA oligo cleavage fluorescence, 5 h; activation, % at 20 µM; actives 0.32% (n = 350,000); AID 504720, 2011; in the data active = activation above about 50%
Target sequence (P0AE70 whole entry, looked up): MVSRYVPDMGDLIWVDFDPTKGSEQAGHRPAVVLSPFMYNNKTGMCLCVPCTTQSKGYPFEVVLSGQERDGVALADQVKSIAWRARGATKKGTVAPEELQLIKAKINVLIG
Vc quorum ag = inducers of Vibrio cholerae quorum light production without autoinducers, primary screen, BH1578 luxS cqsA deficient, single point | actives 0.16% (n = 350,000) | activation, % at 18.7 µM | V. cholerae BH1578 lux reporter, luminescence, 6 h; in the data active = activation mostly above about 9.7%, no sharp cut-off
PfHsp40 rescue = rescue of yeast from PfHsp40 toxicity, primary screen, S. cerevisiae, ATP luminescence; S. cerevisiae expressing PfHsp40, growth rescue; growth rescue, % at 12.5 µM; actives 0.68% (n = 340,000); AID 504582, 2011; in the data active = growth rescue above about 28%, passing the limit was not always enough;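 note: yeast W303a lacking pdr1 and pdr3 grown in galactose medium; growth measured after three days at 30 °C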
BJeLR lethal = MLPCN primary cell-based screen for lethality selective to Ras in HRASV12 cells. BJeLR (HRASV12) viability, CellTiter-Glo ATP luminescence, 48 h. actives 0.17% (n = 300,000). inhibition, % (test concentration not listed); in the data active = inhibition above about 50%
DUSP3 inh = VHR1 phosphatase inhibitors, primary screen, biochemical, absorbance, uHTS; Dual specificity protein phosphatase 3 (Homo sapiens), P51452; inhibition, % at 13.3 µM; recombinant VHR phosphatase, pNPP absorbance; actives 0.52% (n = 290,000); in the data active = inhibition above about 50%
Target sequence (P51452 whole entry, looked up): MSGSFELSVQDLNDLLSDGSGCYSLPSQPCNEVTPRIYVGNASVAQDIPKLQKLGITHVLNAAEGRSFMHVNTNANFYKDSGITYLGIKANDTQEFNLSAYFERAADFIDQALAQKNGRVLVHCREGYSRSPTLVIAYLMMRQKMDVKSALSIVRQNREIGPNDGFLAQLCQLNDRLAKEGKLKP
Large screens that a line does not name were inactive. An excerpt weighted towards active compounds, which were near 1.7% of everything screened.

CCOc1ccc(NC(=O)COC(=O)C2COc3ccccc3O2)cc1 (configuration not stated)	none (no result: 3CLpro inhibitor, PfHsp40 rescue, BJeLR lethal, DUSP3 inh)
COC(=O)/C=c1/s/c(=C(/C#N)C(=O)N2CCOCC2)n(-c2ccccc2)c1=O	none
O=C(NCc1ccco1)c1cc(-c2ccccc2)nn1CC1CC(c2cccnc2)=NO1 (configuration not stated)	none (no result: 3CLpro inhibitor, DUSP3 inh)
C/C=C(\C)C(=O)OC(C)(C)[C@H]1Cc2cc3ccc(=O)oc3cc2O1	none
COc1ccc(NC(=O)/C(=C\c2ccccc2)NC(=O)c2ccco2)cc1	none
CCCc1cc(=O)[nH]c(SCC(=O)NCC2COc3ccccc3O2)n1 (configuration not stated)	none (no result: 3CLpro inhibitor, BJeLR lethal, DUSP3 inh)
Cc1ccc(-c2csc3ncnc(N4CCN(S(=O)(=O)c5ccc(C#N)cc5)CC4)c23)cc1	none (no result: 3CLpro inhibitor, PfHsp40 rescue, BJeLR lethal, DUSP3 inh)
COc1ccc(-c2cncnc2-c2ccc(OC)cc2O)cc1	none
CC1(C)CC(NS(=O)(=O)c2cccc3ccccc23)CC(C)(C)N1	DUSP3 inh 56
CC[C@@]1(O)C(=O)OCc2c1cc1n(c2=O)Cc2cc3ccccc3nc2-1	BJeLR lethal 91 (no result: MazEF act, Vc quorum ag, PfHsp40 rescue)
COCCn1c(-c2ccc(-c3ccc([N+](=O)[O-])cc3Br)o2)nc2c1c(=O)[nH]c(=O)n2CC(C)C	MazEF act 98
CN(Cc1c(C(=O)N/N=C/c2cccc(O)c2)nnn1-c1nonc1N)c1ccccc1	none
CCCCCN1C=CC(=C2C(=O)c3ccccc3C2=O)C=C1	BJeLR lethal 51
CC(=N)c1c(O)cc(C)oc1=O	none (no result: 3CLpro inhibitor, BJeLR lethal, DUSP3 inh)
COc1ccc(N2CCN(C(=O)c3ccc(C)cc3)CC2)c([N+](=O)[O-])c1	PfHsp40 rescue 33.1
Cc1ccc(-n2nnnc2SCC(=O)N2CCc3ccccc3C2)c(C)c1	PfHsp40 rescue 70.6
CCN1/C(=C/c2ccc3cc(C)ccc3[n+]2CC)Sc2cc(C)ccc21	MazEF act 75 (no result: BJeLR lethal)
COc1ccc(C2C(C(=O)Nc3ccccc3)=C(C)N=C3SCC(=O)N32)cc1 (configuration not stated)	none (no result: Vc quorum ag)
O=C(NCc1cccnc1)c1ccc(NC(=O)c2ccc(Br)cc2)cc1	BJeLR lethal 78
COCCn1c(SCC(=O)NCc2ccc(F)cc2)nc2ccccc21	none
O=C(O)c1ccc(NC(=O)c2cn(-c3ccccc3)nc2-c2ccccc2)cc1	none
CC(=O)c1cnc2nc(C(F)(F)F)nn2c1C	MazEF act 80
COc1cccc(NC(=O)CN(C2=NC3CS(=O)(=O)CC3S2)c2cccc(C)c2)c1 (configuration not stated)	none
CN(C)CCCO[C@@H]1[C@H]2OC(C)(C)O[C@H]2O[C@@H]1[C@H](O)CO	none (no result: 3CLpro inhibitor, BJeLR lethal, DUSP3 inh)
Cc1cc(/C=C2/C(=O)NC(=O)N(c3ccc(Br)cc3)C2=O)c(C)n1C	none
N#Cc1cc(-c2ccccc2)cn(Cc2c(Cl)cccc2Cl)c1=O	none
Cc1ccc(Cl)c2c(N=Nc3ccccc3)c(O)[nH]c12	MazEF act active, DUSP3 inh 51.5
COc1cccc(OCC(O)CNC(=O)c2oc3ccc(C)cc3c2C)c1 (configuration not stated)	none
Cc1ccc(S(=O)(=O)N2CCN(C(=O)Cn3c(=O)oc4ccccc43)CC2)c(C)c1	none (no result: 3CLpro inhibitor, BJeLR lethal, DUSP3 inh)
CCN1/C(=C/c2ccc3ccccc3[n+]2CC)C=Cc2ccccc21	PfHsp40 rescue 166, BJeLR lethal 62
COc1cc2cncc(Cc3ccc(Cl)cc3)c2cc1OC	none (no result: 3CLpro inhibitor, BJeLR lethal, DUSP3 inh)
Cc1ccccc1C(=O)Nc1sc(C)c(C)c1C(=O)c1ccccc1	none
Nc1nonc1C(=O)NCCNCc1cc(Br)ccc1OCc1ccc(F)cc1	none
COc1ccc(C(=O)NC(C)c2nnc(SCC(=O)NC3CCCC3)n2C)cc1 (configuration not stated)	DUSP3 inh 53
O=C(O)CCN(CCC(=O)O)c1ccccc1	none
Cc1ccc(CN2CC(C(=O)N(Cc3nnc(-c4ccccc4Cl)o3)C3CC3)CC2=O)cc1 (configuration not stated)	PfHsp40 rescue 561.3 (no result: 3CLpro inhibitor, DUSP3 inh)
CCCn1nnnc1NCc1cccc(Cl)c1	DUSP3 inh 52.8
CC1CCCC(C)N1C(=O)c1ccc2c(c1)S(=O)(=O)c1ccccc1C2=O (configuration not stated)	PfHsp40 rescue 70
CCN(CC)c1ccc(NC2CC(=O)N(CCc3ccc(OC)cc3)C2=O)cc1 (configuration not stated)	MazEF act 60
COc1cccc(OC)c1C(=O)NC(C)C12CC3CC(CC(C3)C1)C2 (configuration not stated)	PfHsp40 rescue 84
O=C1OCC(CO)(CO)N=C1NNc1ccc(Cl)c(Cl)c1	PfHsp40 rescue 305
Cc1ccc(C(=O)N(Cc2nnc(-c3ccccc3Cl)o2)C2CC2)o1	none (no result: 3CLpro inhibitor, PfHsp40 rescue, BJeLR lethal, DUSP3 inh)
COc1ccccc1CNC(=O)CSc1ccc(-c2ccccn2)nn1	PfHsp40 rescue 313.6
CCN1/C(=C/c2cccc[n+]2C)Sc2ccc(OC)cc21	none
Brc1ccc(Oc2ccc(Br)cc2Br)c(Br)c1	none (no result: 3CLpro inhibitor, BJeLR lethal, DUSP3 inh)
Cn1c(=O)c(-c2cc(=O)[nH][nH]2)c(O)c2ccccc21	PfHsp40 rescue 47
COCCC1CCCCN1C(=O)c1cc(COc2cccc(C(C)=O)c2)on1 (configuration not stated)	none
CCOc1ccc(C(=O)NCC(=O)NCCCSc2ccccc2)cc1OCC	none
Cc1cc(N2CCN(c3ccccc3)CC2)nc(NCc2ccccc2)n1	MazEF act 55.1
COCCN(C(=S)Nc1ccc(OC)c(Cl)c1)C1CCN(C(C)=O)CC1	none (no result: 3CLpro inhibitor, PfHsp40 rescue, BJeLR lethal, DUSP3 inh)
CC(C)c1ccc(NC(=O)Cc2ccc(NC3=NC4CS(=O)(=O)CC4S3)cc2)cc1 (configuration not stated)	none
CCOc1ccc(NC(=O)CN(C)C(=O)c2cc(S(=O)(=O)N3CCCCC3)ccc2Cl)cc1OCC	none (no result: 3CLpro inhibitor, DUSP3 inh)
Cc1ccc(C(=O)NCC#N)cc1	none
CCN(CC)C1CC(=O)N(c2cccc(Cl)c2)C1=O (configuration not stated)	PfHsp40 rescue 79
CCCCc1c(O)nc(SCC(=O)Nc2ccc(OC)cc2)n(-c2ccc(C)c(C)c2)c1=O	none (no result: 3CLpro inhibitor, PfHsp40 rescue, BJeLR lethal, DUSP3 inh)
Cn1c(=O)c(NCCc2ccccc2)c2c3c(cccc31)C(=O)c1ccccc1-2	MazEF act 60.0 (no result: Vc quorum ag)

Source: PubChem BioAssay (several laboratories)
